# Reference: the supplement of paper PMC10849652
# Targets with a hit are over-represented here; the source holds about 7,900 in all. About 0.6% of all pairs of compound and target were hits. Values without a mark were called inactive.
# Legend:
# Experiment in all cases: log2 fold change, soluble protein after heating vs DMSO (PISA); higher = thermal stabilisation; K562 cells, 10 uM, 30 min; active = over 0.2 and 3.5 SD of the protein, either way, in both replicates (recomputed)
# [1] = compound: CS(=O)(=O)c1ccc(-c2cnc(N)c(C(=O)Nc3ccccc3)n2)cc1
# Summary of the method: (§1)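 K562 cells (2×10^6 cells/mL) were treated with 10 μM compound for 30 min, and aliquots were heated for 3 min over 48°C-58°C. Pooled aliquots were extracted in PBS with 0.5% NP-40 at 4°C, and the supernatant after 21,000xg for 90 min was measured by TMTpro 16plex LC-MS/MS with channel sums equalised. Reported thermal stability, relative to control samples and from duplicates, is a log2 fold change.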
# crizotinib = compound: C[C@@H](Oc1cc(-c2cnn(C3CCNCC3)c2)cnc1N)c1c(Cl)ccc(F)c1Cl [crizotinib]
# Summary of the method: as §1
# [2] = compound: C[C@@H]1COCCN1C2=NC(=NC(=C2)C3(CC3)S(=O)(=O)C)C4=C5C=CNC5=CC=C4
# Summary of the method: as §1
# [3] = compound: C[C@H](C1=CC=C(C=C1)C(=O)NC2=C3C=CNC3=NC=C2)N
# Summary of the method: as §1
# duvelisib = compound: C[C@H](Nc1ncnc2nc[nH]c12)c1cc2cccc(Cl)c2c(=O)n1-c1ccccc1 [duvelisib]
# Summary of the method: as §1
# gandotinib = compound: Cc1cc(Nc2cc(CN3CCOCC3)c3nc(C)c(Cc4ccc(Cl)cc4F)n3n2)n[nH]1 [gandotinib]
# Summary of the method: as §1
# tozasertib = compound: Cc1cc(Nc2cc(N3CCN(C)CC3)nc(Sc3ccc(NC(=O)C4CC4)cc3)n2)n[nH]1 [tozasertib]
# Summary of the method: as §1
# [4] = compound: Cc1cc(SCc2sc(-c3ccc(C(F)(F)F)cc3)nc2C)ccc1OCC(=O)O
# Summary of the method: as §1
# doramapimod = compound: Cc1ccc(-n2nc(C(C)(C)C)cc2NC(=O)Nc2ccc(OCCN3CCOCC3)c3ccccc23)cc1 [doramapimod]
# Summary of the method: as §1
# ispinesib = compound: Cc1ccc(C(=O)N(CCCN)[C@@H](c2nc3cc(Cl)ccc3c(=O)n2Cc2ccccc2)C(C)C)cc1 [ispinesib]
# Summary of the method: as §1
# UniProt Q14681, sequence (Q14681 whole entry, looked up): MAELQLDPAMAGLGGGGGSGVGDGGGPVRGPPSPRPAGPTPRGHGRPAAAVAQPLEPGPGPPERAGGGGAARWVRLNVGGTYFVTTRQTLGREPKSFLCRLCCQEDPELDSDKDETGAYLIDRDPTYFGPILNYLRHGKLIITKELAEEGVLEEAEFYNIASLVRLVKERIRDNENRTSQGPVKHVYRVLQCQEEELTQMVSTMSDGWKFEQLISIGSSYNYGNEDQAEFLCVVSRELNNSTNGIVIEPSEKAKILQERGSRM
# UniProt P08514, sequence (P08514 whole entry, looked up): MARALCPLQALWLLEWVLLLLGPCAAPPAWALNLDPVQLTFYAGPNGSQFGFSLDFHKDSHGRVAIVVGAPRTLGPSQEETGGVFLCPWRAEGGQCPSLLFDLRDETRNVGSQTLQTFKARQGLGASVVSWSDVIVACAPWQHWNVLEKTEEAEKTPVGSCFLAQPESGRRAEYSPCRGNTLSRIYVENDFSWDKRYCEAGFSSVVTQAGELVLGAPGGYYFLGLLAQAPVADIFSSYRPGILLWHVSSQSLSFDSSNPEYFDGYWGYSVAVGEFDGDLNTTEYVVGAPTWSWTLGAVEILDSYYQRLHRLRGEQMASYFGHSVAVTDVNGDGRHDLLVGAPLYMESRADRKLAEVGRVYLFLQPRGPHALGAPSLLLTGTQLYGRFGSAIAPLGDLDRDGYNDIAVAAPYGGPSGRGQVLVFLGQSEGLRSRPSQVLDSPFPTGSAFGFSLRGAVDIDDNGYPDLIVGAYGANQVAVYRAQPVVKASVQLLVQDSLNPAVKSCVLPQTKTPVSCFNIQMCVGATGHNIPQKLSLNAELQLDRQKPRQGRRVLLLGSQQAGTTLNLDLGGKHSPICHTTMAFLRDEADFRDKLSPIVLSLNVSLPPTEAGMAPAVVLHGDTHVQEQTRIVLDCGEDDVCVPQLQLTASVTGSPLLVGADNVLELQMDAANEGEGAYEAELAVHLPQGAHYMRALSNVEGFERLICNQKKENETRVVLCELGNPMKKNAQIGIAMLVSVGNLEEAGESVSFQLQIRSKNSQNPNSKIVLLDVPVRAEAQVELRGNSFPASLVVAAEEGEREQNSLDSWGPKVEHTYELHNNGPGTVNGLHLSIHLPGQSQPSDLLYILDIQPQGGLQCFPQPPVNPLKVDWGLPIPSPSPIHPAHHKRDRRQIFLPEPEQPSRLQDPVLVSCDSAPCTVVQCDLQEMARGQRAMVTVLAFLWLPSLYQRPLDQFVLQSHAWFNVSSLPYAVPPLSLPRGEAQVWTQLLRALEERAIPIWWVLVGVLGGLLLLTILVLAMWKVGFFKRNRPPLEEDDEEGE
# UniProt Q13123, sequence (Q13123 whole entry, looked up): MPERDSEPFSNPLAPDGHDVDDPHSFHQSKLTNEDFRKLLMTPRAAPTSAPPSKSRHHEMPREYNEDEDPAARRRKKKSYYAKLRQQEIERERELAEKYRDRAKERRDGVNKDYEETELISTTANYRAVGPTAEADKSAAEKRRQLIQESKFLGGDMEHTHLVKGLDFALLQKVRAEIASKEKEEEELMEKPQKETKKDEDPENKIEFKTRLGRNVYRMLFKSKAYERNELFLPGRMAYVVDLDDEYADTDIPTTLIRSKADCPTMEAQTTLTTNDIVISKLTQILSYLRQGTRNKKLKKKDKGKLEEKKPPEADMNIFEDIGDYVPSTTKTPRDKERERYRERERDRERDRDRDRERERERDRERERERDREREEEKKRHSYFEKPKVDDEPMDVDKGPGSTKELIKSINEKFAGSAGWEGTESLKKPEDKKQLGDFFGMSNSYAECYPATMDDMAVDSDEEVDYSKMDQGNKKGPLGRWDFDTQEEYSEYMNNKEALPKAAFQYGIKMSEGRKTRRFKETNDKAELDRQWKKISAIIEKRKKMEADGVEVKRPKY
# UniProt Q12906, sequence (Q12906 whole entry, looked up): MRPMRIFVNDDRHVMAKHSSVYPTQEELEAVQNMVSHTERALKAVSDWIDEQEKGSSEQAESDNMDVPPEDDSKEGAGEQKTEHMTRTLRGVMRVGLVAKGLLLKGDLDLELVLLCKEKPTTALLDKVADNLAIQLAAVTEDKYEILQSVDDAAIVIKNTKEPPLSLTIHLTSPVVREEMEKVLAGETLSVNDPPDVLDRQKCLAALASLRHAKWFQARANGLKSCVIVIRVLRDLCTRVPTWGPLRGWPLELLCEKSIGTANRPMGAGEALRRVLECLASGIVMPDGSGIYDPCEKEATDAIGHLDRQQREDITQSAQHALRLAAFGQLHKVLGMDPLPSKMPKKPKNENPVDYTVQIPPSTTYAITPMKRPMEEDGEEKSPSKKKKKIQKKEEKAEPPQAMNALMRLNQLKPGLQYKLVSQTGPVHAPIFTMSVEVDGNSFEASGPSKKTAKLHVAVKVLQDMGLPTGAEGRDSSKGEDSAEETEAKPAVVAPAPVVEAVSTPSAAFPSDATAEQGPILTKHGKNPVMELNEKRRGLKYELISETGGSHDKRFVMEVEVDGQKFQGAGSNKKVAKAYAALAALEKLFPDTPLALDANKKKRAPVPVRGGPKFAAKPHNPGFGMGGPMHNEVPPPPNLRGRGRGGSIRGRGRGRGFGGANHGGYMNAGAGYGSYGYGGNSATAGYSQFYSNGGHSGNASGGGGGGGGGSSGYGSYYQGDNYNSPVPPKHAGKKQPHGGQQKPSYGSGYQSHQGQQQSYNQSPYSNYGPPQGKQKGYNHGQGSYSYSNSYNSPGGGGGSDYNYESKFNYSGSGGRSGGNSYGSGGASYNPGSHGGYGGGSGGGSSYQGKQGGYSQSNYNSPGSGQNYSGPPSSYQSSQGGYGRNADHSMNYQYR
# UniProt Q8IW41, sequence (Q8IW41 whole entry, looked up): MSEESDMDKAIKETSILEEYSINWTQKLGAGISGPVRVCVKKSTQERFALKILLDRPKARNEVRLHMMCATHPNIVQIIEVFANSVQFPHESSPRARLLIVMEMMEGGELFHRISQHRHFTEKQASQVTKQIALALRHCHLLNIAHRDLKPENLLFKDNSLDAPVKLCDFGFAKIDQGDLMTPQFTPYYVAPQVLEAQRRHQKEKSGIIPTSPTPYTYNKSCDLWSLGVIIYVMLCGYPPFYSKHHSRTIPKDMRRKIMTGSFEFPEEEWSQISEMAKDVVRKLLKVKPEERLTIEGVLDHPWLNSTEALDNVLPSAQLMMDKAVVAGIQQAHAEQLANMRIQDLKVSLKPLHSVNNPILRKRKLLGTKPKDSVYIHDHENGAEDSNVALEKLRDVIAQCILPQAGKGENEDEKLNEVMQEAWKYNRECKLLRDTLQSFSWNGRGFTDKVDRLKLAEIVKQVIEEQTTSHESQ
# UniProt Q96QZ7, sequence (Q96QZ7 whole entry, looked up): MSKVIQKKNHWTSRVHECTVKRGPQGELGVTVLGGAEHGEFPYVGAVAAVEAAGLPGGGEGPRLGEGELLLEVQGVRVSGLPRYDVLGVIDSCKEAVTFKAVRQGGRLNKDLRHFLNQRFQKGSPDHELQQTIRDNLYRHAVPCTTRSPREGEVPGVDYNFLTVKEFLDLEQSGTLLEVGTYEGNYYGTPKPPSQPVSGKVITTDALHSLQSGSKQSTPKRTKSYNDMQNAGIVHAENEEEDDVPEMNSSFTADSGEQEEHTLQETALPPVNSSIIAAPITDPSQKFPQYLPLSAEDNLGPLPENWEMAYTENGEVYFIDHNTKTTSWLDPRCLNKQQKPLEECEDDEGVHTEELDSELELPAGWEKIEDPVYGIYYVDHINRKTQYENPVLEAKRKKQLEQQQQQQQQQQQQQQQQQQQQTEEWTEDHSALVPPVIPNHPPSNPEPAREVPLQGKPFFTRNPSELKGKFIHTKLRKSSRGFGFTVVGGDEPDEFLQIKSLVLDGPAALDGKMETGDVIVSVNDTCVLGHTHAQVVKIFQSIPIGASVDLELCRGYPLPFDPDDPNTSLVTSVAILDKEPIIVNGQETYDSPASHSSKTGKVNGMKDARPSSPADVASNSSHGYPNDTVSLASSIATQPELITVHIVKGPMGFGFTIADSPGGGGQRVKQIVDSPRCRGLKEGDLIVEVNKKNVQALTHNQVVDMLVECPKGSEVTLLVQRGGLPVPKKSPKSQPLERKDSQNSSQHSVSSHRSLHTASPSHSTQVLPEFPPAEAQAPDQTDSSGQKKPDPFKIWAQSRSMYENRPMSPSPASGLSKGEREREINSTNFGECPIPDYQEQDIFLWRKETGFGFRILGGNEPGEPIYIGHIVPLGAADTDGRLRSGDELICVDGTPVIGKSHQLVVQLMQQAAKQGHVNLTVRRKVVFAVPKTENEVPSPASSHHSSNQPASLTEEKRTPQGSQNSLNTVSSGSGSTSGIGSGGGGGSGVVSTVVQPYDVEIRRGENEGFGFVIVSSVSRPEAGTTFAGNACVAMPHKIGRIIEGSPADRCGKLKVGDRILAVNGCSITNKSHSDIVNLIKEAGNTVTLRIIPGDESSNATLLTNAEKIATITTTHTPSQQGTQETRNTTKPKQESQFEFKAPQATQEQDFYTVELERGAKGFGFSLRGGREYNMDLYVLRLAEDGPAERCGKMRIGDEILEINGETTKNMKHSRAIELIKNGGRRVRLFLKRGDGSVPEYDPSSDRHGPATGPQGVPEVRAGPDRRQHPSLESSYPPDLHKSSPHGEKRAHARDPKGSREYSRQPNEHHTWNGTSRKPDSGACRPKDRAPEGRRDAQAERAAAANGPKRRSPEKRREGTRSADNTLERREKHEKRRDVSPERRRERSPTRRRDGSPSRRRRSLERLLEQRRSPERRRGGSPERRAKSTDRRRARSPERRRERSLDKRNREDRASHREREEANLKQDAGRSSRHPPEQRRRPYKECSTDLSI
# UniProt Q8WWC4, sequence (Q8WWC4 whole entry, looked up): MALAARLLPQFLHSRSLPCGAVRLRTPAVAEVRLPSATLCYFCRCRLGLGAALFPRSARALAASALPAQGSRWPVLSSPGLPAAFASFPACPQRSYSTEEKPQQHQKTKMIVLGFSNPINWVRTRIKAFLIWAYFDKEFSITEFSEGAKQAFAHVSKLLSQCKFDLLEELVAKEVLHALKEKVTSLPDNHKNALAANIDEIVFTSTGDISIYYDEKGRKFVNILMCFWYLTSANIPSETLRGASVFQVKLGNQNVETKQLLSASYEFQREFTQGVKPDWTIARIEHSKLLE
Target,log2 fold change [1],log2 fold change (crizotinib),log2 fold change [2],log2 fold change [3],log2 fold change (duvelisib),log2 fold change (gandotinib),log2 fold change (tozasertib),log2 fold change [4],log2 fold change (doramapimod),log2 fold change (ispinesib)
MAGI1 (UniProt Q96QZ7),-0.006,-0.003,-0.053,0.032,-0.013,0.003,-0.03,0.046,0.024,-0.042
MFSD5 isoform 2 (UniProt Q6N075),0.069,-0.039,-0.04,-0.046,0.112,-0.045,0.144,-0.004,0.004,0.051
KIAA1324L (UniProt A8MWY0),0.081,-0.125,0.06,0.062,-0.027,0.076,-0.036,-0.057,0.051,-0.124
MIEF1 (UniProt Q9NQG6),0.088,-0.31 (active),-0.005,-0.046,0.096,0.095,-0.038,0.065,0.007,-0.489 (active)
MAIP1 (UniProt Q8WWC4),0.071,-0.114,0.062,-0.072,0.025,-0.025,0.027,-0.005,-0.008,-0.21
MAPK8 isoform 3 (UniProt P45983),0.003,-0.08,0.092,-0.096,0.018,0.254,-0.127,0.096,-0.019,-0.008
LEO1 (UniProt Q8WVC0),0.092,0.026,-0.202,-0.126,0.008,-0.031,0.114,-0.008,0.071,0.052
MAPKAPK5 (UniProt Q8IW41),0.012,-0.046,0.027,0.069,0.056,0.297,-0.042,-0.013,0.141,-0.017
ILF3 isoform 7 (UniProt Q12906),-0.159,-0.074,-0.181,0.286,-0.092,0.1,0.039,-0.001,0.118,0.034
MAGEA9 (UniProt P43362),0.005,0.008,0.082,-0.028,0.12,-0.095,0.168,-0.029,0,-0.001
KIF3A (UniProt Q9Y496),0.049,-0.239,-0.01,0.143,0.048,-0.024,0.009,-0.029,0.003,0.044
MCU (UniProt Q8NE86),-0.013,-0.159,0.015,0.001,0.061,-0.172,-0.012,0.054,-0.013,-0.1
ITIH4 (UniProt Q14624),-0.107,-0.102,0.129,-0.005,0.103,-0.387,-0.033,-0.031,-0.291,-0.402
IK (UniProt Q13123),-0.041,0.021,-0.037,0.186,0.034,0.022,0.05,-0.007,0.016,0.065
MFN1 (UniProt Q8IWA4),0.031,-0.026,0.027,-0.063,0.037,0.025,-0.063,0.039,0.02,-0.207
LMBR1 isoform 3 (UniProt Q8WVP7),0.086,-0.198,0.019,-0.05,0.095,-0.812 (active),0.028,0.04,0.032,-0.477
MCUR1 (UniProt Q96AQ8),0.041,0.082,0.1,0.044,0.06,-0.021,0.043,-0.017,-0.002,0.255
KIF11 (UniProt P52732),0.034,-0.091,-0.029,0.207,-0.007,-0.018,0.12,0.19,0.13,0.761 (active)
KLHDC4 (UniProt Q8TBB5),0.093,0.157,-0.07,0.111,-0.091,0.041,0.025,0.039,0.069,0
MIEN1 (UniProt Q9BRT3),0.03,0.152,0.314 (active),-0.193,0.208,0.026,0.12,0.032,0.029,0.235
ILVBL (UniProt A1L0T0),0.055,0,0.058,0.061,0.106,0.02,-0.067,-0.005,-0.003,0.213 (active)
LTN1 isoform 3 (UniProt O94822),-0.049,-0.136,-0.077,0.128,-0.05,-0.234,0.012,0.11,0.021,-0.229
KCTD2 (UniProt Q14681),0.178,0.02,-0.047,0.511,0.211,0.355,-0.116,-0.281,0.089,0.026
INTS7 (UniProt Q9NVH2),0.009,-0.133,-0.053,-0.054,0,0.211,0.008,0.014,-0.091,-0.036
ILK (UniProt Q13418),0.054,0.038,-0.001,0.046,0.081,-0.039,-0.105,-0.046,-0.023,-0.153
LUZP1 (UniProt Q86V48),0.183,-0.259,-0.265,0.191,-0.009,0.058,0.196,0.206,0.017,-0.138
ITGA2B (UniProt P08514),-0.076,-0.068,-0.077,0.045,-0.11,0.283,0.15,0,0.031,-0.088
KLC2 (UniProt Q9H0B6),0.012,-0.131,0.008,-0.007,0.059,-0.079,-0.004,0.047,-0.002,-0.062
MIEF1 (UniProt L0R8F8),-0.023,0.068,-0.067,-0.065,0.151,-0.062,0.023,-0.025,-0.04,-0.03
